# Measurements taken from PubChem BioAssay AID875 (National Center for Advancing Translational Sciences (NCATS), 2007).
# Out of some 75,000 compounds screened, about 35 (0.05%) were called active. The sample holds actives, similar compounds and a random draw of the others, so the mix is not that of the screen. Values without a mark were called inactive. Calls follow the shape of the dose curve; as a rule, active = well fitted inhibition curve with a large enough effect; inconclusive = small, poorly fitted or top-dose-only effect; inactive = no such curve, though single readings can be large or run the other way.
# Molecular target: Breast cancer type 1 susceptibility protein (Homo sapiens) (UniProt P38398)
# Assay: qHTS Assay for Inhibitors of BRCT-Phosphoprotein Interaction (Green Fluorophore)
# Conditions: BRCA1 BRCT-phosphopeptide binding, green fluorescence polarization; series mostly up to 76.9 µM; activity change, negative = inhibition: at the top concentration
# Description: NIH Molecular Libraries Screening Centers Network [MLSCN]
# NIH Chemical Genomics Center [NCGC]
# PI Name: Natarajan, Amarnath; University of Texas
# A complex of BRCT (C-terminal portion of BRCA1, MW ~35 kDa, His-tagged) and fluorescently labeled pBACH1 phosphorylated 10 aa peptide fragment of BACH1, a helicase implicated in DNA repair, is incubated with library members. Inhibitors of BRCT-pBACH1 binding are detected by a decrease in the fluorescence polarization (FP) of the fluorophore. In order to minimize the effect of fluorescence artifacts and to increase the overall robustness of the screen, the compound library members were incubated in separate reactions with fluorescein labeled probe-protein complexes. Protein and labeled probes were supplied by Dr. Amarnath Natarajan, Department of Pharmacology and Toxicology, University of Texas Medical Branch Galveston, TX.
# Assay Buffer: 16mM Na2HPO4, 4 mM NaH2PO4, 150 mM NaCl, 1 mM EDTA, 1 mM DTT, 0.02% NaN3, and 0.01% Tween 20 at pH 7.3.
# 100 nM labeled decapeptide/250 nM protein in columns 1, 2, 5 - 48. Titration of unlabeled decapeptide control (from 10 mM, then 1:2 dilution in duplicate) pin-transferred to column 2, rows 1 to 16. Column 1 is neutral.
# Three uL of reagents were dispensed to 1536-well Greiner black solid-bottom plates. Compounds and controls (23 nL) were transferred
# via Kalypsys PinTool. The plates were incubated for 12 min at room temperature, and then read on ViewLux (Perkin-Elmer) High throughput CCD imager using FITC for the fluorescein-labeled decapeptide probe polarization filter sets. During dispense, reagent bottles were kept submerged into 4 deg C water bath and all liquid lines were covered with aluminum foil to minimize probe and protein degradation. All screening operations were performed on a Kalypsys robotic system (Kalypsys, Inc., San Diego, CA) containing one RX-130 and two RX-90 anthropomorphic robotic arms. The timing and order of assay plates passing through the screening system were adjusted such that each compound library plate was assayed against the fluorescein- and rhodamine-labeled assay systems at immediately adjacent time points.
# Potency is read from the fitted curve at half-maximal effect.
# Chain of Breast cancer type 1 susceptibility protein (Homo sapiens) (P38398 whole entry, looked up): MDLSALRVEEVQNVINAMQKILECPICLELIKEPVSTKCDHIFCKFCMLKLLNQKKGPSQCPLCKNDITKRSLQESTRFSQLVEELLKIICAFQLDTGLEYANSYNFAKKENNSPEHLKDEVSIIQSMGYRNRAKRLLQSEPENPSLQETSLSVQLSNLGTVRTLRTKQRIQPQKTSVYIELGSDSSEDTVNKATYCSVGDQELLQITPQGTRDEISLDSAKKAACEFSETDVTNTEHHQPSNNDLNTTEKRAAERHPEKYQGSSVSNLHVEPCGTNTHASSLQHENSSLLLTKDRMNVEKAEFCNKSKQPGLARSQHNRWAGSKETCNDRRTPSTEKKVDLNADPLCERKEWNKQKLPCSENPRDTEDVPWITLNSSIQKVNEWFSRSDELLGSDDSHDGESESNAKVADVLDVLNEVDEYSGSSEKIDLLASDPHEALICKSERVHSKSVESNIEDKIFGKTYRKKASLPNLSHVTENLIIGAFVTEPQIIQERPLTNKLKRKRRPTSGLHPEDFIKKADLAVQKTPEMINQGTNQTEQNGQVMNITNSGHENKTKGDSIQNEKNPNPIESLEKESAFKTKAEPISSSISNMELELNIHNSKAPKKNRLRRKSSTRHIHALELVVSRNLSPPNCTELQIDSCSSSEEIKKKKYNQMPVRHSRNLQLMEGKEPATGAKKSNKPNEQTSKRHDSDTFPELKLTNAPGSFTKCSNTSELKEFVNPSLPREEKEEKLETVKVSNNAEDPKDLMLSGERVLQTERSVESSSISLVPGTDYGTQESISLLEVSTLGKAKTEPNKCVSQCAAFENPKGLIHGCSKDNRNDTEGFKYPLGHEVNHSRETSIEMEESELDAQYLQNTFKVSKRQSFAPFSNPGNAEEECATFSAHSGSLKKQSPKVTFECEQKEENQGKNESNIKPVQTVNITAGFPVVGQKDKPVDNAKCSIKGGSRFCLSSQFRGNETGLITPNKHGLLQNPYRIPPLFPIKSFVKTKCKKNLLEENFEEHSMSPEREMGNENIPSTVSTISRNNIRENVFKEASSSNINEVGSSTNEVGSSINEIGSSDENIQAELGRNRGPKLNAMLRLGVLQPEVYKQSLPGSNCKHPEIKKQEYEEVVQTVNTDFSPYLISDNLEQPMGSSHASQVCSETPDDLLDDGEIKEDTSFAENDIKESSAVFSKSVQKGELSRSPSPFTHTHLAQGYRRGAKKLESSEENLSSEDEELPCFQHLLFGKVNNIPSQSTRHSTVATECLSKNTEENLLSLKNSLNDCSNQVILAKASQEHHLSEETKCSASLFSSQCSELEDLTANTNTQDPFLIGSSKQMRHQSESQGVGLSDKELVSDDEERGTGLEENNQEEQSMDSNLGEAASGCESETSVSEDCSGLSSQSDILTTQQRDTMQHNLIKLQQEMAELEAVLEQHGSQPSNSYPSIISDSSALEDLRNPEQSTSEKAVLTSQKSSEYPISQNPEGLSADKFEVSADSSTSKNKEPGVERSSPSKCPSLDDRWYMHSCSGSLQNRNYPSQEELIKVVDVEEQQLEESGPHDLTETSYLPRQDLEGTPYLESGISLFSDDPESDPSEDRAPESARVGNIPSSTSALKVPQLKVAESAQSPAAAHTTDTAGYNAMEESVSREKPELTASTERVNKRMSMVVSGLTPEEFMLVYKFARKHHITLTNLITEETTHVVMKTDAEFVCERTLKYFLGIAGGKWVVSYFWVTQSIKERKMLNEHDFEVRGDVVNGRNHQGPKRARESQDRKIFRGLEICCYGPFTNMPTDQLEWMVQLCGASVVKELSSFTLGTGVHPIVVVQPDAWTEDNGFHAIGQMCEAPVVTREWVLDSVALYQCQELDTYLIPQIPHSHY
Compound,"activity change, negative = inhibition",Potency
COc1cc(-c2nc(S(=O)(=O)c3ccc(Cl)cc3)c(N(C)C)o2)cc(OC)c1OC,-2.4%,
c1ccc2c(CNn3cnnc3)cccc2c1,-0.445%,
CCOc1ccc(C2C(C(=O)O)c3ccccc3C(=O)N2CCN2CCOCC2)cc1 (stereo unspecified),-2.05%,
O=C(c1csnn1)N1CCC[C@@]2(CCN(Cc3nccs3)C2)C1,-1.37%,
Cc1cc(C)c(S(=O)(=O)NCCCN2CCOCC2)cc1Br,-2.07%,
COC(=O)[C@@H]1C[C@H]2CC[C@H](O)C[C@H]2N1Cc1ccc(N2CCN(C)CC2)cc1,-4.72%,
COc1cccc([C@H]2Oc3ccc(OC)cc3/C(=N\OCC[C@@H]3C=C[C@H](OC(C)=O)[C@H](COC(C)=O)O3)[C@@H]2O)c1,1.43% [at 15.4 µM],
COC(=O)[C@@H]1C[C@@]2(O)[C@H](O)[C@H](O)[C@H](O)C[C@H]2N1Cc1ccc(C(C)(C)C)cc1,-2.44%,
CC1CN(C(=O)CN2C(=O)NC(C)(c3ccccc3)C2=O)CC(C)O1 (stereo unspecified),inactive,
CN1CCCC1CCO[C@@](C)(c1ccccc1)c1ccc(Cl)cc1 (stereo partly specified),-4.61% [at 3.08 µM],
O=C(NCC12CC3CC(C1)CC(CNC(=O)N1CCCC1)(C3)C2)N1CCCC1,-0.336%,
COCCN(C(=O)CCC(=O)Nc1ccccn1)C(C(=O)NCCC(C)C)c1ccc(OC)cc1 (stereo unspecified),-1.69%,
COc1ccc(OC)c(C(=O)c2ccc(C(=O)O)cc2)c1,-0.882%,
CN1CCc2nc(-c3ccccc3)c(-c3ccccc3)cc2C1,-0.939% [at 15.4 µM],
O=C(c1c(Cl)nc2sccn12)N1CCCc2ccccc21,0.508%,
O=C(CSc1nnc(-c2cccnc2)n1Cc1ccco1)c1ccc(Cl)c(Cl)c1,-7.89%,
CC(=O)NC1CC2CCCC(C1)N2CC(=O)Nc1ccccc1 (stereo unspecified),5.73%,
CCNC(=O)CN(c1ccc(C)cc1)S(=O)(=O)c1ccc(SC)cc1,-0.138%,
CC(=O)c1ccc(-n2nnnc2SCC(=O)N2CCN(C(=O)c3ccco3)CC2)cc1,0.328%,
O=c1c2c(nc3n1CCCCC3)sc1c(O)cccc12,0.259%,
CC(C)NC(=O)N1CC[C@@]2(CCCN(C(=O)c3cccc(F)c3)C2)C1,-3.78%,
CCC1=C(OC(=O)N(CC)CC)N2C(=O)OC(=NCCc3c[nH]c4ccccc34)[C@]2(C)[C@H]2C1=CC[C@H]1C(=O)N(CC)C(=O)[C@H]12,-2.62%,
CC1CCCCC1NC(=O)CSc1nnc(N)s1 (stereo unspecified),-1%,
Cc1cccc(-c2cc(=O)c3cc(C)ccc3o2)c1,-1.07%,
COc1ncc2nc(-c3ccc(Cl)cc3)c(=O)n(-c3ccccc3)c2n1,-0.967%,
O=C(CC1NCCNC1=O)Nc1ccc(Oc2ccccc2)cc1 (stereo unspecified),-1.54%,

Compound,"activity change, negative = inhibition",Potency
CN(CCOc1ccc(CC2SC(=O)NC2=O)cc1)c1ccccn1 (stereo unspecified),-0.73% [at 3.08 µM],
Cn1c(SCC(=O)Nc2cccc(NC(=O)c3cccs3)c2)nnc1-c1ccncc1,-1.53%,
O=C(O)[C@H](CCc1ccccn1)c1ccccc1,0.305% [at 15.4 µM],
Nc1ccc2c3c(cccc13)C(=O)NC2=O,,12.6 µM (active)
CCOC(=O)C(C)Oc1cccc2c(=O)n(CC(=O)N3CCc4ccccc43)ccc12 (stereo unspecified),-1.66%,
Nc1nnc(C2CCCC2)s1,0.21%,
CCCC(NC(=O)c1ccccc1)c1nc2ccccc2n1Cc1ccc(C(=O)OC)o1 (stereo unspecified),-2.15%,
Cc1nc(C)c(C(=O)Nc2cccc(C)c2C)o1,0.798%,
CCOc1ccc(Cn2nnc(C(=O)NCc3ccccc3)c2N)cc1,-0.882%,
CC1(C)Cc2cccc(OCC(=O)Nc3nccs3)c2O1,-0.382%,
CCC1CCCCN1C(=O)Nc1cccc(NC(=O)N2CCCCC2CC)c1 (stereo unspecified),0.63%,
CCOC(=O)C1C(=O)OC2(CCCC2)C1C(=O)OCC (stereo unspecified),-2.01%,
Cc1ccc(S(=O)(=O)NC(=O)NN2C[C@H]3CCC[C@@H]3C2)cc1,0.42% [at 34.4 µM],
O=C(Nc1cccc2c1CCCC2)C1CCN(C(=O)NC2CCCCC2)CC1,2%,
Fc1ccc(-c2ccc(-c3nn4c(-c5ccco5)nnc4s3)o2)cc1,-1.34%,
C/C(O)=C\c1nc(=O)c2c(C)cc(C)nc2n1-c1ccccc1,-4.52%,
O=C1c2ccccc2S(=O)(=O)N1CC(O)Cn1c2ccccc2c2ccccc21 (stereo unspecified),-1.72%,
c1csc(-c2cn3c(n2)SCC3)c1,2.19%,
O=C(Nc1ccccc1N1CCCCC1)c1ccc2nccnc2c1,-0.0677%,
C[C@H](CCC(=O)O)[C@H]1CC[C@@H]2[C@H]3CC[C@H]4C[C@H](O)CC[C@@]4(C)[C@@H]3CC[C@@]21C,-0.353% [at 15.4 µM],
Cc1ccc(N(C(=O)CC2NC(=O)NC2=O)C2(C(=O)NC3CCCC3)CCCCC2)cc1 (stereo unspecified),-3.02%,
CCCc1nc2ccccc2c(=O)n1/N=C/c1ccc(O)c(O)c1,0.0898%,
CCCOc1ccc(C2C(C(=O)c3ccc(C)o3)=C(O)C(=O)N2CCCn2ccnc2)cc1 (stereo unspecified),-3.82%,
O=C(Cn1nc(Cc2cccnc2)c2ccccc2c1=O)NCC1CCCO1 (stereo unspecified),-1.23%,
COc1ccc(-n2c(SCC(=O)OC(C)C)nnc2-c2ccccn2)cc1,-0.81%,
